Source: PubChem BioAssay
The list is not random: actives were taken first. Their share in the collection is about 12%.
Pf growth 96h = inhibits malaria parasite growth, 96 h; 320,000 tested, 6.9% active; AID 504834; P. falciparum luciferase reporter growth, 96 h; Potency, µM (series often up to 28.7 µM), actives largely listed as inhibitors
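Erythrocytes infected with luciferase-expressing P. falciparum were dispensed at 2% hematocrit and 0.05% parasitemia (final), then incubated with compounds 96 hours at 37 C in 5% CO2. Luminescence after detection reagent addition reported growth.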
AmpC inh no detg = inhibitors of E. coli AmpC beta-lactamase without detergent; AID 485341; 330,000 tested, 0.52% active; Potency, µM (highest dose often 57.1 µM), most hits filed as inhibitors; AmpC nitrocefin hydrolysis, absorbance 480 nm, 0.0001% Triton; P00811; also: nearly all actives have a fitted effect of over 20% in size
Target sequence (P00811 whole entry, looked up): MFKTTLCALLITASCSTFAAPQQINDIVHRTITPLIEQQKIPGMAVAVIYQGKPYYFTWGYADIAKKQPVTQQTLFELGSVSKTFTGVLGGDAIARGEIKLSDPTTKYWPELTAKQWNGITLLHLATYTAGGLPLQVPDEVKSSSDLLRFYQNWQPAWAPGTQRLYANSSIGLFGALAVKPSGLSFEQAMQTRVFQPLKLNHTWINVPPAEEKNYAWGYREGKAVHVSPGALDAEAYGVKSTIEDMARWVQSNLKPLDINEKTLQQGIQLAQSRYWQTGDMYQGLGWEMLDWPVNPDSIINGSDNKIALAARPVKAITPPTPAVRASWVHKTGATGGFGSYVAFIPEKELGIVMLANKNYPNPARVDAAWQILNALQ
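20 mM phosphate pH 7.0 + 0.01% (detergent screen) or 0.0001% Triton X-100; 5.3 nM AmpC reagent; cpd preinc 15 min RT; nitrocefin (800 uM stock) to start; A480 q20 s × 4 min; Activity was normalised to no-enzyme and no-compound control wells.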
Pf growth 48h = inhibits P. falciparum growth in the first generation, 48 h. P. falciparum luciferase growth in erythrocytes, 48 h. Potency, µM (top dose mostly 28.7 µM), actives largely listed as inhibitors. 310,000 tested, 5.9% active
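Compounds are pin-transferred into medium, infected erythrocytes (2% hematocrit, 0.1% parasitemia final) are added, and plates sit one parasite generation at 37 C in 5% CO2. Detection reagent is then added and luminescence measured.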
Sm TGR block = S. mansoni TGR enzyme inhibition; Q962Y6; purified TGR, DTNB reduction, TNB absorbance 405 nm; 360,000 tested, 3% active; Potency, µM (series often up to 114 µM), most hits filed as inhibitors; also: nearly all actives have a fitted effect of over 60% in size
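First, TGR (20 nM dispensed) and NADPH were mixed with compound. Second, a 15 min room-temperature incubation followed. Third, further NADPH and then DTNB were added to start the reaction. Finally, TNB absorbance was monitored kinetically.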
SARS PLpro yeast = inhibitors of SARS-CoV papain-like protease in yeast; S. cerevisiae expressing SARS-CoV PLpro, growth rescue; Potency, µM (highest dose often 32.9 µM), actives largely listed as activators; 330,000 tested, 0.19% active; calls by dose curve; also: nearly all actives have a fitted effect of over 55% in size
AmpC detergent = inhibitors of E. coli AmpC beta-lactamase with detergent; P00811; AmpC hydrolysis of nitrocefin, absorbance 480 nm, 0.01% Triton; Potency, µM (top dose mostly 114 µM), most hits filed as inhibitors; 370,000 tested, 0.041% active; also: nearly all actives have a fitted effect of over 25% in size
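AmpC (5.3 nM in the dispensed reagent) in 20 mM phosphate pH 7.0 with 0.01% (detergent screen) or 0.0001% Triton X-100 was preincubated with compounds for 15 min at room temperature. Nitrocefin was then added from an 800 uM solution, and hydrolysis was followed at 480 nm.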
Large screens that a line does not name were inactive. Unless noted, calls follow the shape of the dose curve; as a rule, active = well fitted curve in the direction sought with a large enough effect; inconclusive = small, poorly fitted or top-dose-only effect, or another doubt; inactive = no such curve, though single readings can be large; an effect the other way counts as inactive or inconclusive.

COc1ccc(N2CC(C(=O)OCC(=O)c3ccccc3)CC2=O)cc1 (stereo not drawn)	AmpC detergent inconclusive
CCN(CC)S(=O)(=O)c1ccc2c(c1)c(=O)c(C(=O)N1CCN(c3cc(C)ccc3C)CC1)cn2C	none (no result: Pf growth 96h, AmpC inh no detg, Pf growth 48h, SARS PLpro yeast)
COc1ccc(S(=O)(=O)N2CCC(N3CCN(Cc4ccc(F)cc4)C(=O)C3=O)CC2)cc1	none (no result: Pf growth 96h, AmpC inh no detg, Pf growth 48h, SARS PLpro yeast)
COc1ccc(N(C(=O)Cn2cnc3ccccc32)C(C(=O)NC2CCCCC2)c2ccccc2)cc1 (stereo not drawn)	Pf growth 96h inconclusive, Pf growth 48h 13µM
COc1ccc(CCNC(=O)c2c(N)n(CCN3CCOCC3)c3nc4ccccc4nc23)cc1OC	Pf growth 96h 4.65µM, Pf growth 48h 9.28µM
CC(=O)Nc1c2c(nn1-c1ccccc1C)CS(=O)C2 (stereo not drawn)	Sm TGR block 50µM
CCOC(=O)c1sc(NC(=O)CSc2nnnn2-c2ccccc2)c(C(=O)OCC)c1C	none
Cn1c2ccccc2c(=O)c2ccc(C#CC3(N)CCCCC3)cc21	Pf growth 96h inconclusive
CCCC1=NN2C(=N)/C(=C\c3ccc(SCc4ccco4)o3)C(=O)N=C2S1	Sm TGR block inconclusive (no result: Pf growth 48h)
CCCCn1c(C)cc2c(c1=O)[C@H]1O[C@](CCCC)(Cc3cc(OC)c(OC)cc31)O2	Pf growth 96h inconclusive
Cc1nnc(N2CCN(c3ccccc3F)CC2)c2c1nnn2Cc1ccccc1Cl	none (no result: Pf growth 96h, AmpC inh no detg, Pf growth 48h, SARS PLpro yeast)
S=C(c1ccc(-c2ccc(Cl)c(Cl)c2)o1)N1CCOCC1	Sm TGR block 45µM
O=[N+]([O-])c1ccc(-c2ccc(/C=N/Nc3nc(N4CCCCC4)nc(N4CCCCC4)n3)o2)cc1	Pf growth 48h inconclusive
COC(=O)CSc1nnc(-c2ccco2)n1Cc1ccco1	Sm TGR block 13µM
Cc1ccc(NC(=O)Cn2nnc(C(=O)NCc3ccc4c(c3)OCO4)c2N)cc1Cl	none (no result: Pf growth 96h, AmpC inh no detg, Pf growth 48h, SARS PLpro yeast)
COc1ccc(N2CC(C(=O)N[C@@H](CC(C)C)C(=O)NC3CCCCC3)CC2=O)cc1 (stereo partly drawn)	Pf growth 96h 14.7µM, Pf growth 48h inconclusive
COc1ccc(CCn2c(N)c(C(=O)NCc3ccco3)c3nc4ccccc4nc32)cc1	Pf growth 48h inconclusive, AmpC detergent inconclusive
O=C(O)c1ccc2cccnc2n1	Sm TGR block 32µM
CCc1ccccc1NC(=O)c1ncoc1-c1ccco1	none (no result: Pf growth 96h, AmpC inh no detg, Pf growth 48h, SARS PLpro yeast)
O=C(C[n+]1ccccc1)N1c2ccccc2Sc2ccccc21	Pf growth 48h inconclusive, Sm TGR block 28.2µM
CCOc1cc(CNC(C)C(O)c2ccccc2)cc(Cl)c1OCC (stereo not drawn)	Pf growth 96h inconclusive, Pf growth 48h 1.47µM, AmpC detergent inconclusive
COc1cccc(CNS(=O)(=O)c2cc(CN3C(=O)c4cccnc4C3=O)ccc2OC)c1	none
COc1cc(OC)cc(C(=O)N[C@H](C(=O)NCc2ccco2)C(C)C)c1	none
CCOCCCNC(=O)/C(C#N)=C/c1ccc([N+](=O)[O-])o1	Sm TGR block 8.91µM
CCOC(=O)c1c(N)sc(=S)c2c1CCC2	Sm TGR block 15.8µM
CSc1nc(SCC(=O)O)c2c3c(sc2n1)COC(C)(C)C3	Pf growth 96h inconclusive
Cc1cccc(OCCSc2nc3ccccc3n2CC(=O)N2CCOCC2)c1C	none (no result: Pf growth 96h, AmpC inh no detg, Pf growth 48h, SARS PLpro yeast)
Cn1c(CC(=O)Nc2ccccc2)nnc1SCC(=O)NC1=NCCS1	Pf growth 96h 2.6µM
COc1ccc(-c2c(-c3ccccc3OC)sc3ccccc23)cc1OC	Pf growth 96h 9.3µM, Pf growth 48h inconclusive
